# From PubChem BioAssay AID924 (National Center for Advancing Translational Sciences (NCATS), 2007)
# Among all 130,000 compounds or so, about 1,200 (0.92%) were called active. Another 3% or so got no clear call; they are omitted. The list comes from a sample in which actives are over-represented; it also holds similar structures and randomly drawn compounds. Entries that show only a call come without a potency. A number with no mark means an inactive call. The call rests on the fitted dose curve; in most records, active means well fitted cell-killing curve with a large enough effect; inconclusive means small, poorly fitted or top-dose-only effect; inactive means no such curve, though single readings can be large or run the other way.
# Test: qHTS Screen for Compounds that Selectively Target Cancer Cells with p53 Mutations: Cytotoxicity of p53ts Cells at the Permissive Temperature; further: nearly all actives have a fitted effect of over 55% in size
# Details: H1299-p53A138V at 32C, ATP luminescence viability, 24 h; series mostly up to 46.1 µM
# Procedure, shortened: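 H1299-p53 A138V cells (temperature-sensitive p53) exposed 24 h to up to 46 uM compound at 32C, where p53 is wild-type in conformation. Viability read as ATP luminescence and normalised to DMSO and 100 uM tamoxifen. AC50 fitted with the Hill equation.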
# Potency means the concentration at half of the fitted maximal effect.
SMILES,Potency,"activity change, negative = cytotoxicity"
Cc1[nH]c2ccccc2c1C(c1ccccc1)c1cccs1 (stereo unspecified),inactive,
CCc1ccc(CNC(=O)c2cc3cc4ccc(OC)cc4nc3o2)cc1,inactive,
CN(C)c1ccc(-c2nc(NCCN3CCOCC3)c3ccccc3n2)cc1,12.6 µM (active),
Cc1ccc(CSc2nc3cccnc3n2Cc2ccc(C(=O)NC3CC3)cc2)cc1,2.24 µM (active),
Cc1ccc(C(=O)N2CCCCCC2)cc1Br,inactive,
CC(C)c1ccc(NC(=O)C2CCN(c3nc(-c4ccc(C(C)C)cc4)no3)CC2)cc1,inactive,
Cc1c(C(=O)NCc2ccccc2Br)oc2ccc3c(c12)C(=O)CC(C)(C)O3,12.6 µM (active),
CCOc1ccc(-c2nnc(-c3ccco3)o2)cc1,10 µM (active),
COc1c(Cl)cc(C(=O)N(Cc2ccccc2F)C2CCS(=O)(=O)C2)cc1Cl (stereo unspecified),inactive,
O=C(Nc1ccccc1Cl)N1CCC(CN2CCCCC2)CC1,inactive,
COc1ccc(-c2ccc(=O)n(CC(=O)Nc3ccc(Br)cc3F)n2)cc1,inactive,
Cc1cccc(NC(=O)N2CCN(C)c3ncccc32)c1C,inactive,
CC1CCc2noc(NC(=O)c3ccc([N+](=O)[O-])cc3)c2C1 (stereo unspecified),inactive,
COc1ccc(N2C(=O)CSC23C(=O)N(Cc2cccc(F)c2)c2ccccc23)cc1Cl (stereo unspecified),inactive,
O=C(Nc1cccnc1)c1noc2c1CCCCC2,12.6 µM (active),
CCc1ccc(NC(=O)CN2C(=O)C(c3ccccc3)=NC23CCCCCC3)cc1,inactive,
Cc1cccc(-n2ncc3c(N4CCc5ccccc54)ncnc32)c1,inactive,
COc1ccc(C2=NC3(CCCCC3)N(CC(=O)Nc3ccc(C(C)C)cc3)C2=O)cc1,inactive,
O=C(Nc1cccnc1)c1ccc2c(c1)OCO2,inactive,
c1coc(-c2nc3nc4ccccc4n3nc2-c2ccco2)c1,inactive,
Cc1nn2c(=O)cc(COC(=O)c3cccc(NC(=O)COc4ccccc4Cl)c3)nc2s1,10 µM (active),
COc1ccc(-n2ncc3c(N4CCCc5ccccc54)ncnc32)cc1,10 µM (active),
CCOC(=O)c1ccc(NC(=O)c2nc(SCc3ccc(F)cc3)ncc2Cl)cc1,inactive,
COC(=O)c1nc2ccccc2s1,inactive,
Fc1ccc2nc(N3CCCCC3)sc2c1,inactive,
Cc1ccc2nc(COc3cccc(NC(=O)Nc4ccc(C)c(Cl)c4)c3)cc(=O)n2c1,inactive,

SMILES,Potency,"activity change, negative = cytotoxicity"
CCc1ccc(CNC(=O)C2CCN(c3nn4cc(-c5ccc(F)cc5)nc4s3)CC2)cc1,inactive,
O=C(CCc1cn(Cc2ccc(F)cc2)c2ccccc12)NC1CCCCC1,inactive,
Cc1cc(/C=N/n2cnnc2)c(C)n1-c1cccc(C(=O)O)c1,inactive,
CCc1ccc2ncc3c(-c4ccc(C)cc4)nn(CC(=O)NCc4ccccc4)c3c2c1,inactive,
COc1cc(OC)c(OC)cc1/C=C/c1nc2cc3ccccc3cc2c(=O)n1-c1ccc(F)c(Cl)c1,inactive,
O=C1CCCc2cc(S(=O)(=O)N3CCCC(C(=O)NCc4ccccc4)C3)ccc2N1 (stereo unspecified),inactive,
CCOc1ccccc1N(CC)C(=O)c1cc2ccc3cccnc3c2[nH]1,inactive,
Cc1ccc(Cl)cc1NC(=O)CCS(=O)(=O)c1ccc(Br)s1,inactive,
O=C1Nc2c(Br)cc(Br)cc2C1(O)N1CCOCC1 (stereo unspecified),12.6 µM (active),
CC1(C)CC(=O)c2cc(OCC(=O)NCC3CCCO3)ccc2O1 (stereo unspecified),inactive,
CCOc1ccc(NC(=O)Nc2cc(C)on2)cc1,inactive,
COc1cc(NC(=O)c2noc3c2CSc2ccccc2-3)cc(OC)c1OC,inactive,
Cc1sc2ncn(CC(=O)N3CCN(c4ccc(F)cc4)CC3)c(=O)c2c1S(=O)(=O)N1CCN(c2ncccn2)CC1,inactive,
Cc1ccc(-c2cnc(NCc3ccc(C(C)C)cc3)n2C)cc1,inactive,
Cc1c(Cl)cccc1NC(=O)c1noc2c1CCCC2,inactive,
Cc1ccc2nc(CC(=O)c3ccc4ccccc4c3)c(=O)[nH]c2c1,,3.51% [at 9.22 µM]
Cc1csc(-c2nc3ccccc3n2C)n1,15.8 µM (active),
COC(=O)c1cc(NC(=O)CCc2c(C)nc3c4c(C)cc(C)nc4nn3c2C)cc(C(=O)OC)c1,inactive,
Cc1nn(CC(=O)N2CCN(c3cccc(C(F)(F)F)c3)CC2)c(=O)c2cc3sccc3n12,inactive,
COc1ccc2nc(Nc3nc4cc5c(cc4s3)OCCO5)sc2c1,inactive,
CCc1ccc(-c2nnn(Cc3nn[nH]n3)n2)cc1,inactive,
COc1ccc(Cn2ccnc2SCC(=O)NCc2ccco2)cc1,inactive,
Cn1c(COc2ccccc2C(C)(C)C)nc2ccccc21,inactive,
CCN(CC)c1ccc(NC(=O)CN2CCN(CC(=O)Nc3ccc(Cl)cc3)CC2)cc1,inactive,
O=C(CCc1ccccc1)Nc1cccc(-c2nnc(-c3ccco3)o2)c1,inactive,
